Results reported in PubChem BioAssay (NCI).
Several values for one entry are separate records, joined by “and”; a condition that tells them apart may be missing. Equal entries are not always repeated. This is part of a sample that, as a whole, favours compounds with a hit. Of some 83,000 tested, about 20% had one in any assay.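 Single-concentration screen, 48 h exposure, 96-well plates. Endpoint: percent growth. Below 10 = active.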 Activity calls are given as the source filed them.

What follows are compounds tested on TK-10 renal (assay: NCI-60 one-dose screen, 48 h (100 = growth as untreated, 0 = no growth, -100 = all killed)). Details: 4.75 µM.
Method: Growth inhibition of the TK-10 human tumor cell line is measured as a screen for anti-cancer activity. Cells are grown in 96 well plates and exposed to the test compound for 48 hours. Compounds are tested at a single concentration, which is 10^-5 M for most compounds. The reported endpoint is percent growth (GI% or GIPRCNT), where numbers from 0 - 100% represent growth inhibition, and numbers from -100% - 0 represent cell death. For example, a value of 40 represents 60% growth inhibition. A value of 0 means no net growth occurred over the course of the experiment. A value of -40 indicates 40% of cells at the beginning of the experiment died by the end of the experiment. A value of -100 means all cells are dead at the end of the experiment.
NCI-60 Human Tumor Cell Lines Screen was performed using the standard one-dose NCI protocol, which is described in more detail at https://dtp.cancer.gov/discovery_development/nci-60/default.htm.
Compounds with GIPRCNT values below 10 were considered active. Activity score was based on GIPRCNT using the following formula: […]
Score is 0 for GIPRCNT values of 100 or above, 50 for GIPRCNT values of 0, and 100 for GIPRCNT values of -100.

Q: Which growth does the source give for `CC(=O)OCC1OC([S-])C(OC(C)=O)C(OC(C)=O)C1OC(C)=O.[Au+].c1ccc(CN2[CH-]N(Cc3ccccc3)C(c3ccccc3)=C2c2ccccc2)cc1` here?
A: 5.22% (active)

Same assay, conditions: 10 µM

Q: How did the growth turn out when `CC(=O)OCC1OC([S-])C(OC(C)=O)C(OC(C)=O)C1OC(C)=O.[Au+].c1ccc(CN2[CH-]N(Cc3ccccc3)C(c3ccccc3)=C2c2ccccc2)cc1` was run?
A: -41.6% (active)

Same assay, conditions: 10 µM unless noted

Q: With `COC(=O)C1=CCCN(C)C1` as the compound, how does the growth read?
A: 106% (inactive) and 103% (inactive)

Q: Which growth does the source give for `O=S(=O)(F)c1cccc(Cl)c1C[P+](c1ccccc1)(c1ccccc1)c1ccccc1` here?
A: 116% (inactive)

Q: With `O=C1NC(=O)C(=C/C=C/c2ccccc2)C(=O)N1` as the compound, how does the growth read?
A: 14.8% (inactive)

Q: `Nc1ccc(S(=O)(=O)F)cc1` was tested. Which growth did it give?
A: 92.7% (inactive)

Q: With `CN1CCN(c2ccc(Cl)cc2)CC1` as the compound, how does the growth read?
A: 102% (inactive)

Q: `CC/C(=C(\c1ccc(OCCN2CCOCC2)cc1)c1ccc(OC(=O)Cc2ccccc2)cc1)c1ccc(Cl)cc1` was tested. Which growth did it give?
A: 93% (inactive)

Q: How did the growth turn out when `CC1(C)C2CCC1(CS(=O)(=O)O)C(=O)C2` (stereo not given) was run?
A: 96% (inactive) and 87.3% (inactive)

Q: How did the growth turn out when `Nc1ccc(P(=O)(O)O)cc1` was run?
A: 119% (inactive) and 97.4% (inactive)

Q: For `CC1(C)N(Nc2ccccc2)C(=O)C2CCCN21` (stereo not given), which growth is on record?
A: 59.6% (inactive)

Q: Which growth does the source give for `CC[C@H](C)[C@H](NC(=O)[C@H]1CCCCN1C)C(=O)N(C)[C@H](C[C@@H](OC(C)=O)c1cccc(C(=O)N[C@@H](Cc2ccccc2)C[C@H](C)C(=O)OC)n1)C(C)C` here?
A: 34.4% (inactive)

Q: With `C[N+]1(CC#CC[N+]2(C)CCCC2)CCCC1` as the compound, how does the growth read?
A: 96.3% (inactive)

Q: With `COC(=O)C1=CO[C@@H](C)[C@@H]2CN3CCc4c([nH]c5cc(OC)ccc45)[C@@H]3C[C@H]12` as the compound, how does the growth read?
A: 101% (inactive)

Q: For `CN(C)c1ccc(N)cc1`, which growth is on record?
A: 117% (inactive) and 26.5% (inactive)

Q: Which growth does the source give for `C[C@]12CCc3nc(-c4ccc(O)c(O)c4)sc3C1=CC[C@@H]1[C@@H]2CC[C@]2(C)C(=O)CC[C@@H]12` here?
A: 53.6% (inactive)

Q: `CCCCCCCCCCCCCCCC[N+](C)(C)C` was tested. Which growth did it give?
A: -72.8% (active) and -39.9% (active)

Q: How did the growth turn out when `Oc1ccccc1C=NCCN=Cc1ccccc1O` was run?
A: 104% (inactive)

Q: How did the growth turn out when `Cc1ccc(P(=O)(O)O)cc1` was run?
A: 102% (inactive)

Q: How did the growth turn out when `C[C@]12CCc3sc(Nc4ccc(F)cc4F)nc3C1=CC[C@@H]1[C@@H]2CC[C@]2(C)C(=O)CC[C@@H]12` was run?
A: 50.2% (inactive)

Q: With `N#CCCc1ccccc1` as the compound, how does the growth read?
A: 113% (inactive)

Q: Which growth does the source give for `[N-]=[N+]=CC(=O)CCC(=O)C=[N+]=[N-]` here?
A: 114% (inactive)

Q: With `Oc1ccccc1C=NCCN=Cc1ccccc1O.[Fe]` as the compound, how does the growth read?
A: 115% (inactive)

Q: Which growth does the source give for `COc1cc(-c2ccc(N)c(OC)c2)ccc1N` here?
A: 107% (inactive)

Q: `CN(C)C(=S)SSC(=S)N(C)C` was tested. Which growth did it give?
A: 106% (inactive) and 101% (inactive)

Q: Which growth does the source give for `CC[C@H](C)[C@H](NC(=O)[C@H]1CCCCN1C)C(=O)N(C)[C@H](C[C@@H](OC(C)=O)c1nc(C(=O)N[C@@H](Cc2ccccc2)C[C@H](C)C(=O)O)cs1)C(C)C` here?
A: 22.8% (inactive)

Q: `CCC1(CCSC#N)C(=O)NC(=O)NC1=O` was tested. Which growth did it give?
A: 86.5% (inactive)

Q: For `O=[N+]([O-])c1cc(Br)c(O)c(Br)c1`, which growth is on record?
A: 100% (inactive)

Q: How did the growth turn out when `CCOC(=O)C1C(c2ccco2)C2(C#N)C(=N)OC1(C)C2(C#N)C#N` (stereo not given) was run?
A: 83.8% [100 µM] (inactive) and 19.2% [100 µM] (inactive)

Q: For `C(=NC1CCCCC1)=NC1CCCCC1`, which growth is on record?
A: 101% (inactive) and 104% (inactive)

Q: Which growth does the source give for `C=C1C(=O)OC2CC3(C)OC3C3OC3C3=CC(OC3=O)C12` (stereo not given) here?
A: 16.7% (inactive) and -22.5% (active)

Q: How did the growth turn out when `Cc1cc(N)ccc1N` was run?
A: 126% (inactive)

Q: `O=C=Nc1ccc(Br)cc1` was tested. Which growth did it give?
A: 109% (inactive)

Q: Which growth does the source give for `CC[C@H](C)[C@H](NC(=O)[C@H]1CCCCN1C)C(=O)N(C)[C@H](C(=O)NC12CC(C(=O)N[C@@H](Cc3ccccc3)C[C@H](C)C(=O)OC)(C1)C2)C(C)C` here?
A: 98.4% (inactive)

Q: `C[N+]1(C)CCCC1c1cccnc1` (stereo not given) was tested. Which growth did it give?
A: 111% (inactive)

Q: How did the growth turn out when `COc1ccc(C(C#N)C(C)=O)cc1` (stereo not given) was run?
A: 96.8% (inactive)

Q: How did the growth turn out when `Clc1ccc(COC(Cn2ccnc2)c2ccc(Cl)cc2Cl)c(Cl)c1` (stereo not given) was run?
A: 62.1% (inactive) and 73.5% (inactive)

Q: With `Cc1cc(NC(=O)NCCCOc2ccc(N3C(N)=NC(N)=NC3(C)C)cc2Cl)ccc1S(=O)(=O)F` as the compound, how does the growth read?
A: 46.5% (inactive)

Q: For `CCOC(=O)c1ccccc1C(=O)OCC`, which growth is on record?
A: 98.2% (inactive)

Q: How did the growth turn out when `O=C1CCCCC1CN1CCCCC1` (stereo not given) was run?
A: 90.4% (inactive)
